HCV inh = blocks hepatitis C virus; Huh7.5.1 HCVcc-Cre infection, luciferase reporter, 44 h; Potency, µM (doses to about 41.8 µM), inactives show at the highest dose activity change, negative = inhibition, actives largely listed as inhibitors; 340,000 tested, 3.4% active; AID 651820; active = well fitted inhibition curve with a large enough effect; inconclusive = small, poorly fitted or top-dose-only effect, or another doubt; inactive = no such curve, though single readings can be large or run the other way; note: potency is the fitted concentration of half-maximal effect
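After 44 h co-culture of compound, cells and HCVcc-Cre (~0.5 moi), substrate is added for 15 min at room temperature and luciferase measured over 15 sec. Cells were seeded at 1,000/well and pre-cultured 4 h.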
HCMV antiviral = blocks human cytomegalovirus replication | 410,000 tested, 4.5% active | activity change, negative = inhibition, % at 57.5 µM | HFF cells, HCMV-luciferase reporter, 72 h; hits give low values | AID 1259415; in the data active = activity change below about -60%; inconclusive = no clear call, values can overlap the other calls; inactive = above about -39%
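Luciferase read-out from HCMV-luciferase-infected HFFs (MOI 1 PFU/cell) 72 h post infection at 37C; compounds added after 16 h cell attachment; activity normalized between buffer-only basal and Salinomycin (10uM) inhibitor controls.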
Vaccinia mCherry = inhibitors of vaccinia virus infection (mCherry reporter signal); Vaccinia virus mCherry reporter infection, fluorescence; Potency, µM (titrated, usually from 36.5 µM), inactives show at the highest dose activity change, negative = inhibition, usual class: inhibitors; 310,000 tested, 0.63% active; AID 720579; calls by dose curve; tested in A549 cells; note: potency is the fitted concentration of half-maximal effect; nearly all actives have a fitted effect of over 35% in size
VACV Venus inh = vaccinia inhibition (Venus reporter) | Potency, µM (doses to about 36.5 µM), without a hit: top-dose activity change, negative = inhibition, usual class: inhibitors | Vaccinia virus Venus reporter expression, fluorescence | 330,000 tested, 0.46% active; calls by dose curve; tested in A549 cells; note: potency is the fitted concentration of half-maximal effect; nearly all actives have a fitted effect of over 30% in size
FMDV inh = antivirals against foot and mouth disease virus; FMDV antiviral cell-based qHTS; Potency, µM (top dose mostly 57.9 µM), for the others: at the highest dose activity change, negative = inhibition, actives largely listed as inhibitors; 410,000 tested, 1.2% active; AID 1159524; calls by dose curve; tested in HEK293T cells; note: read-out not given here; potency is the fitted concentration of half-maximal effect; nearly all actives have a fitted effect of over 45% in size
An asterisk follows results filed as active; i = inactive; ? = inconclusive; · = no result shown; [ ] = another dose, or the depositor's remark. The list is not random: actives were taken first. Their share in the collection is about 7.3%. % is set by controls: 0 for no effect and ±100 for the full control effect.

SMILES	HCV inh	HCMV antiviral	Vaccinia mCherry	VACV Venus inh	FMDV inh
CNC[C@@H](Cc1ccccc1)NC[C@@H](CC1CCCCC1)NCCCc1ccccc1	?	-100.5*	?	?	?
COc1ccc2c(c1)OC[C@H]1[C@H]2N2C(=O)c3cc(OC)c(OC)cc3NC(=O)[C@@]2(C)[C@H]1c1ccccc1	7.08µM*	-15.0	?	?	0.0%
Fc1ccccc1OCCCCCCN1CCCC1	7.94µM*	4.9	·	·	-1.9%
COc1ccc(NC(=O)c2cc(C3CCCCN3S(=O)(=O)c3cccs3)on2)c(C)c1 (stereo not drawn)	·	?	-4.9%	-5.2%	-27.7%
O=C(CCCN1C(=O)/C(=C\c2ccccc2)SC1=S)N1CCOCC1	?	-98.5*	?	?	-21.7%
Cc1ccc(C(CCN)c2ccco2)cc1 (stereo not drawn)	-13.3%	9.2	·	·	1.1%
OC1CCCN(Cc2ccc3ccc4cccc5ccc2c3c45)C1 (stereo not drawn)	?	-17.0	-17.1%	?	·
CCN(C(=O)CCS(=O)(=O)c1cc2[nH]c(=O)c(=O)[nH]c2cc1C)c1ccccc1	·	0.0	-8.8%	-7.8%	3.3%
COc1ccc2c(c1)OC[C@H]1[C@H]2N2C(=O)c3ccc(F)cc3NC(=O)[C@@]2(C)[C@H]1c1ccccc1	?	118.8	17.8µM*	?	?
COC(=O)COc1cc(OCC(=O)OC)c2c(-c3ccccc3)cc(=O)oc2c1	1.3%	-22.0	·	·	-8.7%
COc1ccccc1CC(=O)Nc1cccc(S(=O)(=O)N2CCOCC2)c1	?	0.7	-12.0%	-9.8%	-0.9%
COc1cccc(NC(=O)CSc2ccc(-c3sc(C)nc3C)nn2)c1	31.6µM*	13.3	?	-19.6%	31.6µM*
CCCc1nc2ccccc2c(C(=O)OCC(=O)Nc2cccc(S(=O)(=O)N3CCOCC3)c2)c1CC	8.91µM*	-0.4	·	·	-1.0%
c1ccc(CNc2nc(-c3cccs3)nc3ccccc23)cc1	?	-73.9*	-15.5%	-15.3%	?
N#CC1=C(N)Oc2c(ccc3cccnc23)C1c1cccnc1 (stereo not drawn)	3.55µM*	-99.4*	·	·	-20.6%
CCOC(=O)c1sc2nccc(N(C)C)c2c1N=CNOC	?	?	-18.2%	-11.4%	?
CCn1c2ccccc2c2cc(/C=C3/C=Cc4ccccc43)ccc21	·	·	-7.6%	-21.3%	·
CC(C)=CC(O)C/C(C)=C/COc1ccc2ccc(=O)oc2c1 (stereo not drawn)	?	12.2	10µM*	10µM*	?
O=C(NCc1nc2ccccc2[nH]1)C1=C[C@H](c2csc3ccccc23)C[C@H](OCc2ccc(CO)cc2)O1	?	-61.8*	-7.1%	-26.1%	-18.7%
Cc1sc2ncnc(SCc3ccco3)c2c1C	-12.3%	?	·	-8.0%	?
Cc1nc2ccc(Br)cn2c(=O)c1Cl	0.1%	-32.5	·	·	3.98µM*
COc1ccc(NC(=O)COc2ccccc2Cl)cc1S(=O)(=O)N1CCCCC1	10µM*	?	-30.9%	?	-6.2%
O=C1OC(Nc2nc3ccccc3s2)c2ccccc21 (stereo not drawn)	15.0%	65.4	-19.5%	-7.7%	26.0%
COc1cc([N+](=O)[O-])cc(/C=N/NC(=O)C(C)Nc2cccc3ccccc23)c1O (stereo not drawn)	0.3%	-61.4*	-13.7%	-21.7%	-24.0%
N[C@H](C(=O)O)[C@@H]1[C@@H](C(=O)O)C1(F)F	·	·	-6.6%	-8.3%	-1.3%
SMILES	HCV inh	HCMV antiviral	Vaccinia mCherry	VACV Venus inh	FMDV inh
CCN(CC)S(=O)(=O)c1cccc(-c2nnc(SCCOc3ccc(Cl)cc3)o2)c1	?	-19.2	-17.8%	-28.3%	?
O=C1C=CC2(C=C1)O[C@H](Cc1ccccc1)[C@@H](Cc1ccccc1)O2	2.51µM*	-98.7*	10µM*	22.4µM*	3.98µM*
CC1(COc2ccc(CC3SC(=O)NC3=O)cc2)CCCCC1 (stereo not drawn)	·	·	-1.7%[3.33 µM]	-4.5%[3.33 µM]	-6.2%[6.7 µM]
O=C(Cn1c(=O)oc2ccccc21)Nc1nc(-c2ccc(Br)cc2)cs1	6.6%	-60.5*	-16.5%	-11.9%	-24.1%
CC(C)(C)c1ccc(S(=O)(=O)/C=C/C#N)cc1	·	·	-14.9%	-22.2%	·
Cc1cccn2c(=O)c3cc(C(=O)NCC4CCCO4)c(=N)n(CC4CCCO4)c3nc12 (stereo not drawn)	6.4%	-70.2*	i	-4.6%	-15.0%
CCc1c(C(=O)Nc2ccc(S(=O)(=O)N3CCOCC3)cc2)csc1C	10µM*	10.8	-6.9%	-13.8%	-23.9%
CCc1ccc(NC(=O)Cn2c(=O)n(-c3ccc(OC)cc3)c(=O)c3ccc(C(=O)NCc4ccc(C)cc4)cc32)cc1	·	-3.8	?	?	-10.4%
Cc1cc(C)c(C)c(OCCOCCN2CCN(C)CC2)c1	3.98µM*	-1.0	-8.0%	-9.8%	-15.1%
Cc1c(NC(=O)c2cnn3c(C(F)(F)F)cc(-c4ccco4)nc23)c(=O)n(-c2ccccc2)n1C	11.0%	-62.4*	·	-19.6%	?
CC(C)c1noc(-c2ccccc2OCC(=O)Nc2cccc([N+](=O)[O-])c2)n1	·	8.5	0.2%	0.4%	-10.0%
COc1ccc(C)cc1NC(=O)CSc1ccc(-c2sc(C)nc2C)nn1	10µM*	-30.0	i	-20.1%	-24.8%
COC(=O)c1cc(=O)n(CCc2ccc(OC)c(OC)c2)c(=Nc2ccc(F)c(Cl)c2)s1	?	-11.9	-2.8%	-20.0%	28.2µM*
COc1ccc(Br)cc1C(=O)Nc1cccc(NC(=O)c2ccco2)c1	?	·	i	-24.9%	-24.2%
COc1ccc(NC(=O)CSc2ccc(NC(C)=O)cc2)cc1S(=O)(=O)N1CCOCC1	-0.1%	-8.0	i	-1.5%	-12.0%
COc1cc2nc(N3CCCN(C)CC3)nc(N)c2cc1OC	·	·	-19.3%	-16.0%	·
CCN1C(=O)[C@H]2[C@@H](c3ccc(-c4cccc(Cl)c4)cc3)N[C@@](C)(C(=O)OC)[C@H]2C1=O	5.5%	4.1	?	-24.1%	?
N#Cc1c(NCc2ccccc2)ccnc1Cl	-20.4%	-69.1*	-6.4%	-9.1%	0.0%
NC(N)=Nc1ccc(Cl)cc1	·	·	·	·	-20.1%
COc1ccc(Nc2ncc(C(=O)N3CCN(Cc4ccccc4)CC3)c3ccccc23)cc1	10µM*	45.9	·	·	?
Cc1c(C(=O)Nc2nc(-c3ccc(F)cc3)ns2)oc2ccc(Br)cc12	·	152.2	3.9%	-1.2%	-4.5%
CCCOc1ccc(/C=N/Nc2cc(N3CCOCC3)ncn2)c(O)c1	?	-101.2*	·	·	-15.1%
CCc1ccccc1NC(=O)C1CCCN(C(=O)c2cnn(-c3ccccc3)c2-n2cccc2)C1 (stereo not drawn)	·	0.3	-9.8%	-6.3%	1.3%
O=C(O)c1ccccc1C(=O)Nc1ccc(Nc2ccc([N+](=O)[O-])cc2[N+](=O)[O-])cc1	4.3%	-19.8	·	·	1.5%
COc1ccc(NC(=O)/C=C/c2ccc(S(=O)(=O)N3CCOCC3)cc2)cc1	-4.2%	-18.8	·	·	0.6%
CCC1CCCCN1CCCNC(=O)C1CCN(Cc2nc(-c3ccc(Cl)cc3)oc2C)CC1 (stereo not drawn)	1.41µM*	·	·	·	-20.9%
Cn1c(CSc2nc3ccccc3n2C)nc2ccccc21	8.8%	-17.0	·	·	16.5%
COC(=O)c1cc(=O)n(Cc2ccco2)c(=Nc2ccc(F)cc2)s1	?	·	?	?	28.2µM*

Assay outcomes as filed in PubChem BioAssay.
